Reference: the supplement of paper PMC8728848
This is one part of a sample in which the strongest signals are shown more often than they occur.

Experiments:
Experiment in all cases: glycan array binding signal (z-score within array); higher = stronger binding
Conditions in all cases: glycan notation: IUPAC condensed, linker removed
[1] = molecular target: Fuc(a1-2)Gal(b1-4)GlcNAc6S
In short: (§1)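 Glycan array data were curated from 3228 arrays in the Consortium for Functional Glycomics database and kept only where the protein sequence was available. Glycan names were converted to IUPAC-condensed notation, and columns mapping to the same glycan were averaged. The binding signal is a within-array Z-score, averaged across arrays of the same protein sequence at different concentrations or buffers and across linkers. Negative Z-scores can be read as non-binding.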

[2] = molecular target: Fuc(a1-2)Gal(b1-4)[Fuc(a1-3)]GlcNAc
In short: as §1

[3] = molecular target: Fuc(a1-2)Gal6S(b1-4)GlcNAc
In short: as §1

[4] = molecular target: Fuc(a1-2)[Gal(a1-3)]Gal(b1-3)GlcNAc
In short: as §1

[5] = molecular target: Fuc(a1-2)[GalNAc(a1-3)]Gal
In short: as §1

[6] = molecular target: Gal(a1-3)Gal(b1-4)[Fuc(a1-3)]GlcNAc
In short: as §1

Gal(b1-2)Gal = molecular target: Gal(b1-2)Gal
In short: as §1

[7] = molecular target: Gal(b1-3)GalNAc(b1-3)Gal(a1-4)Gal(b1-4)Glc
In short: as §1

[8] = molecular target: Gal(b1-3)[Fuc(a1-4)]GlcNAc(b1-3)Gal(b1-3)[Fuc(a1-4)]GlcNAc
In short: as §1

[9] = molecular target: Gal(b1-4)GalNAc(b1-3)[Fuc(a1-2)]Gal(b1-4)GlcNAc
In short: as §1

[10] = molecular target: Gal(b1-4)GlcNAc(a1-6)Gal(b1-4)GlcNAc
In short: as §1

[11] = molecular target: Gal(b1-4)GlcNAc(b1-3)[Gal(b1-4)GlcNAc(b1-6)]Gal(b1-4)GlcNAc
In short: as §1

[12] = molecular target: Gal(b1-4)GlcNAc(b1-3)[GlcNAc(b1-6)]Gal(b1-4)GlcNAc
In short: as §1

[13] = molecular target: Gal(b1-4)GlcNAc(b1-6)[Gal(b1-3)]GalNAc
In short: as §1

GalNAc(b1-3)Gal = molecular target: GalNAc(b1-3)Gal
In short: as §1

[14] = molecular target: GalNAc(b1-3)Gal(a1-4)Gal(b1-4)GlcNAc
In short: as §1

GlcA(b1-6)Gal = molecular target: GlcA(b1-6)Gal
In short: as §1

GlcNAc(b1-3)Gal(b1-4)Glc = molecular target: GlcNAc(b1-3)Gal(b1-4)Glc
In short: as §1

[15] = molecular target: GlcNAc(b1-4)GlcNAc(b1-4)GlcNAc(b1-4)GlcNAc(b1-4)GlcNAc
In short: as §1

[16] = molecular target: GlcNAc(b1-6)Gal(b1-4)GlcNAc
In short: as §1

[17] = molecular target: Man(a1-2)Man(a1-3)[Man(a1-2)Man(a1-6)]Man(a1-6)[Man(a1-2)Man(a1-2)Man(a1-3)]Man
In short: as §1

[18] = molecular target: Neu5Ac(a2-3)Gal(b1-3)[Fuc(a1-4)]GlcNAc(b1-3)Gal(b1-4)[Fuc(a1-3)]GlcNAc
In short: as §1

[19] = molecular target: Neu5Ac(a2-3)Gal(b1-4)GlcNAc(b1-2)Man(a1-3)[Neu5Ac(a2-6)Gal(b1-4)GlcNAc(b1-2)Man(a1-6)]Man(b1-4)GlcNAc(b1-4)GlcNAc
In short: as §1

[20] = molecular target: Neu5Ac(a2-3)GalNAc(b1-4)GlcNAc
In short: as §1

Neu5Ac(a2-6)Gal = molecular target: Neu5Ac(a2-6)Gal
In short: as §1

[21] = molecular target: Neu5Ac(a2-6)Gal(b1-4)GlcNAc6S
In short: as §1

[22] = molecular target: Neu5Ac(a2-8)Neu5Ac(a2-8)Neu5Ac(a2-3)Gal(b1-4)Glc
In short: as §1

[23] = molecular target: Neu5Ac9Ac(a2-6)Gal(b1-4)GlcNAc
In short: as §1

[24] = molecular target: Neu5Gc(a2-3)Gal(b1-4)GlcNAc
In short: as §1

[25] = molecular target: Fuc(a1-2)Gal(b1-4)[Fuc(a1-3)]GlcNAc(b1-3)Gal(b1-4)[Fuc(a1-3)]GlcNAc(b1-3)Gal(b1-4)[Fuc(a1-3)]GlcNAc
In short: as §1

[26] = molecular target: Fuc(a1-2)Gal6S(b1-4)Glc6S
In short: as §1

Fuc(a1-2)[Gal(a1-3)]Gal = molecular target: Fuc(a1-2)[Gal(a1-3)]Gal
In short: as §1

[27] = molecular target: Fuc(a1-2)[GalNAc(a1-3)]Gal(b1-4)GlcNAc
In short: as §1

Gal3S(b1-4)GlcNAc = molecular target: Gal3S(b1-4)GlcNAc
In short: as §1

Gal3S4S(b1-4)GlcNAc = molecular target: Gal3S4S(b1-4)GlcNAc
In short: as §1

Gal3S6S(b1-4)GlcNAc6S = molecular target: Gal3S6S(b1-4)GlcNAc6S
In short: as §1

Gal6S(b1-4)Glc6S = molecular target: Gal6S(b1-4)Glc6S
In short: as §1

Gal6S(b1-4)GlcNAc6S = molecular target: Gal6S(b1-4)GlcNAc6S
In short: as §1

[28] = molecular target: GlcNAc(b1-2)Gal(b1-3)GalNAc
In short: as §1

Man(a1-2)Man(a1-3)Man = molecular target: Man(a1-2)Man(a1-3)Man
In short: as §1

Neu5Ac(a2-3)Gal(b1-4)Glc = molecular target: Neu5Ac(a2-3)Gal(b1-4)Glc
In short: as §1

[29] = molecular target: Neu5Ac(a2-6)Gal(b1-4)GlcNAc(b1-2)Man(a1-6)[Gal(b1-4)GlcNAc(b1-2)Man(a1-3)]Man(b1-4)GlcNAc(b1-4)GlcNAc
In short: as §1

Neu5Ac(a2-6)GalNAc = molecular target: Neu5Ac(a2-6)GalNAc
In short: as §1

B1: GH95CBM (Clostridium perfringens) (protein)
chain: EKVAVETSVYLSELEWKSASTGYGEIQKDASCDGNTITLKGENGEKVSYDKGIGTHAHSEIVYSLEGLDYYDYFETFVGVDQEMAGTVASISFEVYLDNEKVFDSGLMTGDTTQKHVKVPIAGKNTLKLVVKDGGDSIGSDHGSFGDAKLT
- glycan array binding signal (z-score) [1]: -0.334
- glycan array binding signal (z-score) [2]: -0.325
- glycan array binding signal (z-score) [3]: -0.296
- glycan array binding signal (z-score) [4]: -0.321
- glycan array binding signal (z-score) [5]: -0.291
- glycan array binding signal (z-score) [6]: 4.88
- glycan array binding signal (z-score) (Gal(b1-2)Gal): 2.38
- glycan array binding signal (z-score) [7]: 4.91
- glycan array binding signal (z-score) [8]: -0.312
- glycan array binding signal (z-score) [9]: 4.18
- glycan array binding signal (z-score) [10]: -0.283
- glycan array binding signal (z-score) [11]: -0.311
- glycan array binding signal (z-score) [12]: -0.326
- glycan array binding signal (z-score) [13]: 3.34
- glycan array binding signal (z-score) (GalNAc(b1-3)Gal): 3.84
- glycan array binding signal (z-score) [14]: 6.95
- glycan array binding signal (z-score) (GlcA(b1-6)Gal): -0.227
- glycan array binding signal (z-score) (GlcNAc(b1-3)Gal(b1-4)Glc): -0.347
- glycan array binding signal (z-score) [15]: -0.133
- glycan array binding signal (z-score) [16]: -0.319
- glycan array binding signal (z-score) [17]: 1.43
- glycan array binding signal (z-score) [18]: -0.265
- glycan array binding signal (z-score) [19]: -0.357
- glycan array binding signal (z-score) [20]: -0.362
- glycan array binding signal (z-score) (Neu5Ac(a2-6)Gal): -0.355
- glycan array binding signal (z-score) [21]: -0.298
- glycan array binding signal (z-score) [22]: -0.343
- glycan array binding signal (z-score) [23]: -0.367
- glycan array binding signal (z-score) [24]: -0.34

B2: CBM32-4 (Clostridium perfringens), P26831 (protein)
chain: MGSSHHHHHHSSGLVPRGSHMASVYEPSLVDAYVGDDGAKKAVDGDLKTRVKFLGAPSTGDTIVYDLGQEILVDNLKYVVLDTEVDHVRDGKIQLSLDGETWTDAINIGDGVENGVDDMFSTPLKNGYKHGNQSGGIVPIDSAYVEGDNLNQKARYVRILFTAPYRHRWTVINELMINNGEYIPTVNDPT
- glycan array binding signal (z-score) [1]: -0.104
- glycan array binding signal (z-score) [25]: -0.29
- glycan array binding signal (z-score) [26]: 4.3
- glycan array binding signal (z-score) (Fuc(a1-2)[Gal(a1-3)]Gal): -0.4
- glycan array binding signal (z-score) [27]: -0.266
- glycan array binding signal (z-score) (Gal3S(b1-4)GlcNAc): -0.195
- glycan array binding signal (z-score) (Gal3S4S(b1-4)GlcNAc): 3.87
- glycan array binding signal (z-score) (Gal3S6S(b1-4)GlcNAc6S): 5.67
- glycan array binding signal (z-score) (Gal6S(b1-4)Glc6S): 4.96
- glycan array binding signal (z-score) (Gal6S(b1-4)GlcNAc6S): 4.9
- glycan array binding signal (z-score) [28]: -0.264
- glycan array binding signal (z-score) (Man(a1-2)Man(a1-3)Man): -0.021
- glycan array binding signal (z-score) [17]: -0.564
- glycan array binding signal (z-score) (Neu5Ac(a2-3)Gal(b1-4)Glc): -0.183
- glycan array binding signal (z-score) [29]: -0.336
- glycan array binding signal (z-score) (Neu5Ac(a2-6)GalNAc): -0.363
